Screening results deposited in PubChem BioAssay by The Scripps Research Institute Molecular Screening Center.
Most compounds without a hit are left out; they make up all but 3.4% or so of the library.
FBW7 activator = human FBW7 E3 ligase activation, primary screen. 0.13% of 650,000 active. Q969H0. AlphaScreen FBW7–phospho-cyclin E peptide binding, activator screen. normalized activity (activation), % at 26.1 µM; in the data active means normalized activity above about 1.9%;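 further: purified mutant Fbw7 with reduced substrate affinity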
MITF inh = blocks human microphthalmia-associated transcription factor. O75030. AlphaScreen MITF homodimerization, bead proximity signal. inhibition, % at 2.6 µM. 0.91% of 650,000 active. AID 1259374; in the data active means inhibition above about 50%
GPR151 ag = human GPR151 activation. PathHunter beta-arrestin GPR151 cells, luminescence. Q8TDV0. activation, % at 11.2 µM. AID 1508602. 1% of 650,000 active; in the data active means activation above about 4.9%
Target sequence (Q8TDV0 whole entry, looked up): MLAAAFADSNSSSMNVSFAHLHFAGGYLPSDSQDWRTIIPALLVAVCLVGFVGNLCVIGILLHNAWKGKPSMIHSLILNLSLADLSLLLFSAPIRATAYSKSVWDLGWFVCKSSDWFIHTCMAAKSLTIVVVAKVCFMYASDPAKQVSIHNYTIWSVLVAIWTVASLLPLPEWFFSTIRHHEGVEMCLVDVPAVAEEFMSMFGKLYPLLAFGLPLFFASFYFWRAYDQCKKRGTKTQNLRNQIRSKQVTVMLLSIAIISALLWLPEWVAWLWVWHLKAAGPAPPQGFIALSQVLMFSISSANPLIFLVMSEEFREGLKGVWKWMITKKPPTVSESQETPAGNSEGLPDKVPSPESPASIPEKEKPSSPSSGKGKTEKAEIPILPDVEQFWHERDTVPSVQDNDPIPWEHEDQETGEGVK
TEAD-YAP block = TEAD-YAP interaction inhibition; AID 1259422; HEK-TIYL cells, TEAD-Gal4/YAP UAS-luciferase luminescence; 1.4% of 640,000 active; inhibition, % at 9.12 µM; in the data active means inhibition above about 32%
A number is an active result; - = inactive.

SMILES | FBW7 activator | MITF inh | GPR151 ag | TEAD-YAP block
c1ccc(CN2CCC(NCc3ccc(N4CCOCC4)cc3)CC2)cc1 | - | 68.1 | - | -
CN(C)c1ccc(Nc2nc(-c3ccccc3)cs2)cc1 | - | - | - | 43.1
c1ccc(Nc2nc(NCC3CCCO3)c3ccccc3n2)cc1 (stereo unspecified) | - | - | - | 46.4
Cc1cccc(-n2nnnc2Sc2ccc([N+](=O)[O-])c3cnccc23)c1 | - | - | - | 46
S=c1[nH]nc(-c2ccccc2)n1/N=C/C=C/c1ccco1 | - | - | - | -
O=C(Nc1c(C(=O)N2CCCCC2)cnn1-c1ccccc1)c1ccc(Br)cc1 | - | - | - | -
CC(C)(C)NC(=O)c1ccccc1NC(=O)CCc1ccccc1 | - | - | - | -
COc1cnc(-c2ccccn2)nc1-c1ccccc1 | - | - | - | 40
O=C(O)[C@H]1C2C=CC(C2)[C@H]1C(=O)N1CCC(c2nc(-c3cnccn3)no2)CC1 (stereo partly specified) | - | - | - | -
O=[N+]([O-])c1ccc(O)cc1CN1CCN(C/C=C/c2ccccc2)CC1 | - | - | - | -
CC(=O)Nc1ccc(-c2cn3ccccc3n2)cc1 | - | - | - | 39
O=C(CN(c1ccccc1)S(=O)(=O)c1ccccc1)N/N=C/c1cccs1 | - | - | - | -
CC1CCCCC1NC(=O)CCCN1C(=S)NC(C)(C)CC1C (stereo unspecified) | - | - | - | -
COc1cc(/C=N/NC(=O)c2cc(OC)c(OC)c(OC)c2)cc(OC)c1O | - | - | - | 56
Cc1ccc(C(=O)Nc2ccc(F)cc2)c(Cl)c1 | - | - | - | 62
OCc1ccccc1-c1cnn2c(NCc3cccs3)ccnc12 | - | - | - | 63
c1ccc(NNC2=Nc3ccccc3CCC2)cc1 | - | - | - | 36
CCN1/C(=C/c2ccc3cc(NC(C)=O)ccc3[n+]2CC)Sc2ccccc21 | - | - | - | 52
CC(C)(C)c1ccc(C(=O)Nc2ccc3c(c2)CN(C(=O)c2ccco2)CC3)cc1 | - | - | - | 85.7
CC(C)n1cnc2c(NCc3nc4ccccc4[nH]3)nc(N3CCC(N4CCOCC4)CC3)nc21 | - | - | - | 63
COC(=O)C(C)N1C(=O)S/C(=C/c2ccc(Cl)cc2)C1=O (stereo unspecified) | - | - | - | -
COc1cc2nc(C)[nH]c2cc1OC | - | - | - | -
CC1CCCN(c2ncnc3c2cnn3-c2ccc(Cl)cc2)C1 (stereo unspecified) | - | - | - | 94
Cn1c(=O)n(CC(N)=O)c(=O)c2c1nc1n(-c3ccccc3)c(-c3ccccc3)cn21 | - | - | - | -
O=C(CC(Sc1cccc2cccnc12)c1ccc(OC(F)F)cc1)c1ccco1 (stereo unspecified) | - | - | - | 51
SMILES | FBW7 activator | MITF inh | GPR151 ag | TEAD-YAP block
COc1cc(OC)cc(C2=NC3(CCCCC3)NC2=O)c1 | 2.1 | - | - | -
CCc1ccc(C(=O)Nc2nc3ccccc3s2)cc1 | - | - | - | 50
CN(C)/C=C/C=C/C(=O)c1ccccc1N(C)C | - | - | - | -
CCN(CC)S(=O)(=O)c1ccc(C(=O)Nc2nnc(-c3cc(C)ccc3C)o2)cc1 | - | - | - | -
O=C(N/N=C/c1ccccc1C(F)(F)F)c1cccs1 | - | - | - | -
CCc1cccc(NC(=O)CN(C)S(=O)(=O)c2cc3c(cc2Cl)NC(=O)CO3)c1 | - | - | - | -
COc1ccc(C(=O)NC2C3CC4CC(C3)CC2C4)cc1Cl (stereo unspecified) | - | - | - | -
Cc1c(Cl)cccc1NS(=O)(=O)c1c[nH]c(=O)[nH]c1=O | - | - | - | -
COc1ccccc1NC(=O)CC(NCCCN1CCOCC1)C(=O)O (stereo unspecified) | - | - | - | -
Cc1ccc(NC(=O)COC(=O)c2ccccc2F)cc1 | - | - | - | -
CC(NC(=O)c1cc(-c2cccnc2)nc2ccccc12)c1ccccc1 (stereo unspecified) | - | - | - | -
Cn1cc(-c2cn3c(NC(=O)c4ccco4)cnc3cn2)cn1 | - | - | - | -
O=C(CSc1nc2[nH]ncc2c(=O)n1-c1ccccc1)Nc1ccc(F)c(F)c1 | - | - | - | 61
COc1cc(C2Nc3ccccc3NC3=C2C(=O)CC(c2ccccc2Cl)C3)ccc1O (stereo unspecified) | - | - | - | 50.6
CC(=O)c1c(C)[nH]c(C(=O)CN(C)Cc2c(F)cccc2Cl)c1C | - | - | - | 49
O=C(Cn1cc(C(=O)c2ccc(F)cc2)c(=O)c2ccccc21)Nc1ccc2c(c1)OCO2 | - | - | - | -
COc1ccc(CCNc2nc(-c3ccc(C(=O)NC4CC4)cc3)nc3c2ncn3CCN2CCCC2=O)cc1 | - | - | - | 39
C/C(=N\NC(=O)c1ccc(C)cc1C)c1ccc(C#N)cc1 | - | - | - | -
CCCCC(=O)N/N=C(\C)CC(=O)Nc1cccc(I)c1 | - | - | - | -
COc1ccc2nc(SCC(=O)N(C)C)c(C#N)cc2c1 | - | - | - | -
Cc1ccc(CN2CCNC(=O)C2CC(=O)N2CCCN(c3ncccn3)CC2)o1 (stereo unspecified) | - | - | - | -
Cc1ccc(/C=C2\SC(=S)N(NC(=O)c3ccc(O)cc3)C2=O)o1 | - | 54 | - | -
CCOc1ccc(C(=O)Nc2ccc(OCC(=O)O)cc2)cc1 | - | - | - | 47.7
Nc1cc(=O)[nH]c(SCc2ccccc2CSc2nc(N)cc(=O)[nH]2)n1 | - | - | - | -
COC(=O)c1ccc(Nc2c3c(nc4ccccc24)CCC3)cc1 | - | - | - | 45.5
SMILES | FBW7 activator | MITF inh | GPR151 ag | TEAD-YAP block
COc1cccc(C(=O)Nc2cccc(OC(=O)c3ccc(Br)cc3)c2)c1 | - | - | - | 44
CCOC(=O)c1cnc2ccc(Br)cc2c1N1CC2(C)CC1CC(C)(C)C2 (stereo unspecified) | - | - | - | -
COc1ccc(NC(C)=O)cc1NC(C)C(=O)Nc1ccc(C(C)=O)cc1 (stereo unspecified) | - | - | - | -
CC(=O)OCC(=O)c1ccc2c(c1)CCN2C(C)=O | - | - | - | -
Cc1ccc(NC(=S)NNC(N)=O)cc1 | - | - | - | -
O=C(Nc1ccc2oc(-c3cccc(Cl)c3Cl)nc2c1)c1cc([N+](=O)[O-])ccc1Cl | - | - | - | -
COCCn1c(SCC(=O)NNC(=O)c2cc(Cl)ccc2OC)nc2ccccc21 | - | - | - | -
